# Calls of active or inactive are those of the source.
# Assays:
# [1] = tested on: Plasmodium falciparum Sir2 (PF13_0152, Sir2A); assay: Plasmodium falciparum Sir2A binding compounds – biochemical, small-molecule microarray, 635 nm fluorescence, primary screen (AID 1098); conditions: fluorescence 635 nm, higher = more signal;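 further: score merges spot fluorescence intensity with its signal-to-noise ratio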
# [2] = probe aDKK1 binding to arrayed compounds – biochemical, biotinylated probe, 635/667 nm fluorescence, primary screen (AID 1099); conditions: small-molecule microarray, higher = more signal;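 further: score merges 667nm spot fluorescence with signal to noise across triplicate slides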
# [3] = probe aCHRDL2 binding to arrayed compounds – biochemical, biotinylated probe, 635/667 nm fluorescence, primary screen (AID 1100); conditions: small-molecule microarray, higher = more signal
# [4] = change in splice reporter luminescence, either direction, cell-based, HEK293, spliceosome inhibition project, primary screen (AID 1101); conditions: HEK293 splicing luciferase reporter, 24 h, higher = more signal, called active from +8 up or from −8 down;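 further: HEK293 cells carrying a splicing-competent luciferase reporter gene; test concentration not given here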
# [5] = biological target: Fibroblast growth factor 10 (Homo sapiens) (UniProt O15520); assay: compounds binding fibroblast growth factor 10 – biochemical, small-molecule microarray, 635 nm fluorescence, primary screen (AID 1102); conditions: FGF10 binding, fluorescence 635 nm, higher = more signal
# Fibroblast growth factor 10 (Homo sapiens), sequence (O15520 whole entry, looked up): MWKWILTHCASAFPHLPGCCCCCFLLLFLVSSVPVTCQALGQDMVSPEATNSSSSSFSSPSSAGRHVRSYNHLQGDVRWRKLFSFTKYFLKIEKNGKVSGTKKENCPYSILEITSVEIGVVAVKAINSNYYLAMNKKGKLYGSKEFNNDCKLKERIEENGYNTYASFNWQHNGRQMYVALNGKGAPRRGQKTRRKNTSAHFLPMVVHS
# [6] = tested on: glycogen synthase kinase-3 (GSK3A per assay name; protocol says GSK3B); assay: compounds binding glycogen synthase kinase-3 – biochemical, small-molecule microarray, 635 nm fluorescence, GSK3A, primary screen (AID 1103); conditions: fluorescence 635 nm, higher = more signal; further: the record names both GSK3A and GSK3B
# [7] = biological target: Epidermal growth factor receptor (Homo sapiens) (UniProt P00533); assay: compounds binding epidermal growth factor receptor – biochemical, small-molecule microarray, 635 nm fluorescence, primary screen (AID 1104); conditions: EGFR binding, higher = more signal;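 further: score merges 667 nm emission intensity with spot signal to noise over triplicate slides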
# Epidermal growth factor receptor (Homo sapiens), sequence (P00533 whole entry, looked up): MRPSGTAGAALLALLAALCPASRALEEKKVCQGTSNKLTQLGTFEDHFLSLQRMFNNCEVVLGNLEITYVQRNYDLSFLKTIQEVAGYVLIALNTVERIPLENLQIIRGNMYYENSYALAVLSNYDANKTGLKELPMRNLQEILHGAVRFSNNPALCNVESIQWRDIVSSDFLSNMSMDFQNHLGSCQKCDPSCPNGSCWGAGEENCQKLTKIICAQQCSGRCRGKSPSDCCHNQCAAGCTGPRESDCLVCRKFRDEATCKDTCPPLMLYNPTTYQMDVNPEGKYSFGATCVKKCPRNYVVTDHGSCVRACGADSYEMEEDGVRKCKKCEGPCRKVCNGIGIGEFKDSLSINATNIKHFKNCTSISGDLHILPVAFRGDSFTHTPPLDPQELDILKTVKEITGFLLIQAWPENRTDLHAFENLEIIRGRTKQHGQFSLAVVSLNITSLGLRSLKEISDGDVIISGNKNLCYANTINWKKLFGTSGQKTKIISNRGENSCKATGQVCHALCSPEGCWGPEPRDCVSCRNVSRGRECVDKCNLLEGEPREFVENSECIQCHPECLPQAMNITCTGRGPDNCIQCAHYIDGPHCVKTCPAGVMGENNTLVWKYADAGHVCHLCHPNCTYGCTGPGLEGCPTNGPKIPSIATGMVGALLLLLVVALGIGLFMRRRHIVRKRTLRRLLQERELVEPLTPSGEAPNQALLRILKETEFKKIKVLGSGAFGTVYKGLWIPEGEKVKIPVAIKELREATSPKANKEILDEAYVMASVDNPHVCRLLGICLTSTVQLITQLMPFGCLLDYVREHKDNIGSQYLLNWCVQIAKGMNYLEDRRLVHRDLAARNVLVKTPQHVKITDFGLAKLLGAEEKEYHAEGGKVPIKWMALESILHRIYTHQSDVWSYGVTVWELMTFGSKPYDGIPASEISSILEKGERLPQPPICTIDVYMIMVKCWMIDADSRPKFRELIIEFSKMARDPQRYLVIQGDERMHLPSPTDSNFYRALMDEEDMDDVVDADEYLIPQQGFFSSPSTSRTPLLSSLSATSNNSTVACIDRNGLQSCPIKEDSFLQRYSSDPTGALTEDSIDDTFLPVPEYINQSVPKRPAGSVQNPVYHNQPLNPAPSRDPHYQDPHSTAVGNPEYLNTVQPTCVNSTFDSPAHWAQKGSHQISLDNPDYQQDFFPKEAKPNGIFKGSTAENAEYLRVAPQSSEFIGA
# [8] = biological target: Follistatin-related protein 3 (Homo sapiens) (UniProt O95633); assay: compounds binding follistatin-related protein 3 – biochemical, small-molecule microarray, 635 nm fluorescence, primary screen (AID 1105); conditions: FSTL3 binding, higher = more signal;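 further: score merges emission near 667 nm and signal to noise per printed spot across three slides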
# Follistatin-related protein 3 (Homo sapiens), sequence (O95633 whole entry, looked up): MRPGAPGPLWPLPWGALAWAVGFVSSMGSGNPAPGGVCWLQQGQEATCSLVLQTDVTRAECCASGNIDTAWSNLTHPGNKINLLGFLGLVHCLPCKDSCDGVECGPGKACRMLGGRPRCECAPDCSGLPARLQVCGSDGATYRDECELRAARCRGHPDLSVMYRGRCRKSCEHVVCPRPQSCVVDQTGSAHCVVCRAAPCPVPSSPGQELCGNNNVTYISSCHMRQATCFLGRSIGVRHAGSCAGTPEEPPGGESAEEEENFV
# [9] = biological target: Dickkopf-related protein 1 (Homo sapiens) (UniProt O94907); assay: small molecules binding DKK1 protein – biochemical, small-molecule microarray, 635 nm fluorescence scan, primary screen (AID 1106); conditions: higher = more signal;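 further: score merges emission near 667 nm with signal to noise over three replicate slides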
# Dickkopf-related protein 1 (Homo sapiens), sequence (O94907 whole entry, looked up): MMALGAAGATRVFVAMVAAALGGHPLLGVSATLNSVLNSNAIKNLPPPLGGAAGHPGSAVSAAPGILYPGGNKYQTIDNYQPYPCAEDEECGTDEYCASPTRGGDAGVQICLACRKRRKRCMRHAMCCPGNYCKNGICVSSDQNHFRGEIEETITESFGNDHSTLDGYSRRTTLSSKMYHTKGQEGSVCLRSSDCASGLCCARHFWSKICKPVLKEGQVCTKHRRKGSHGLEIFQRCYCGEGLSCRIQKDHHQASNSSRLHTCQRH
# [10] = tested on: Inhibin beta A chain (activin A); assay: small molecules binding activin A – biochemical, small-molecule microarray, 635 nm fluorescence scan, primary screen (AID 1107); conditions: INHBA, higher = more signal;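 further: mouse activin A protein probed at 4.33 µg/mL on printed slides; score merges bound-protein fluorescence near 667 nm with spot signal-to-noise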
# [11] = tested on: Human papillomavirus type 1a protein E7 (residues 44-93); assay: small molecules binding HPV E7 44-93 – biochemical, small-molecule microarray, residues 44-93, 635 nm fluorescence, primary screen (AID 1108); conditions: fluorescence 635 nm, higher = more signal;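 further: E7 fragment applied at 1 µg/mL in TBST for 1 h at 4 C; score combines spot fluorescence with its signal to noise ratio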
# [12] = hepatitis C replication reporter changes, two-sided – Huh7 cells, luciferase reporter, HCV replication inhibitor project, primary screen (AID 1109); conditions: Huh7 HCV replicon luciferase reporter, 48 h; higher = more signal;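 further: huh7 hepatoma cells harbouring a luciferase neomycin HCV replicon reporter; luciferase luminescence as measure of HCV replicon replication; test concentration not given here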
# [13] = biological target: Left-right determination factor 2 (Homo sapiens) (UniProt O00292); assay: small molecules binding LEFTY2 protein – biochemical, small-molecule microarray, 635 nm fluorescence scan, primary screen (AID 1110); conditions: higher = more signal
# Left-right determination factor 2 (Homo sapiens), sequence (O00292 whole entry, looked up): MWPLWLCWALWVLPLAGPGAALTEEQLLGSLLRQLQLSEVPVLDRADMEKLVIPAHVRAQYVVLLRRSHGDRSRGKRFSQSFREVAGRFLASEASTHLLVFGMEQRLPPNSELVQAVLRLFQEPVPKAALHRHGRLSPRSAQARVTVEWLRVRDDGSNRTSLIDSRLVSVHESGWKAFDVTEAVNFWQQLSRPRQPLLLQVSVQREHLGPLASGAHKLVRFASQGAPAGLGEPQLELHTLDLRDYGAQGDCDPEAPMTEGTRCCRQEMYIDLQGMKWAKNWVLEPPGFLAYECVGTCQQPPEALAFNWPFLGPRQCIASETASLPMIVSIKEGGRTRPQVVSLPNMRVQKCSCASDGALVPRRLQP
# [14] = biological target: Calmodulin-1 (Homo sapiens) (UniProt P0DP23); assay: small molecules binding calmodulin-1 with EGTA – biochemical, small-molecule microarray, Cy5-labelled CALM1, profiling panel (AID 1111); conditions: Cy5-CALM1 binding fluorescence, higher = more signal;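 further: labelled calmodulin applied in Tris saline Tween buffer holding calcium plus EGTA and DTT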
# [15] = biological target: Calmodulin-1 (Homo sapiens) (UniProt P0DP23); assay: small molecules binding Ca-loaded calmodulin-1 – biochemical, small-molecule microarray, Cy5-labelled CALM1, plus calcium, artefact control for SMM control-protein annotation, profiling panel (AID 1112); conditions: Cy5-CALM1 binding fluorescence, higher = more signal;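 further: score merges spot fluorescence with signal to noise from triplicate slides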
# [16] = probe aWnt5a binding to arrayed compounds – biochemical, biotinylated probe, 635/667 nm fluorescence, primary screen (AID 1113); conditions: small-molecule microarray, higher = more signal;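 further: score merges 667 nm fluorescence intensity with signal-to-noise per printed feature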
# [17] = probe aShh binding to arrayed compounds – biochemical, biotinylated probe, 635/667 nm fluorescence, primary screen (AID 1114); conditions: small-molecule microarray, higher = more signal;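 further: probe is biotin-labelled aShh protein from a stem cell growth factor screen; measures binding of labelled protein to compounds printed on the slide; score merges feature fluorescence at 667 nm with signal-to-noise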
# [18] = probe aNog binding to arrayed compounds – biochemical, biotinylated probe, 635/667 nm fluorescence, primary screen (AID 1115); conditions: small-molecule microarray, higher = more signal;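 further: probe is biotinylated aNog protein used at 0.15 µg/mL for 1 h at 4 C; z-score combines 667 nm fluorescence of each spot with its signal to noise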
# [19] = biological target: Torsin-1A-interacting protein 1 (Homo sapiens) (UniProt Q5JTV8); assay: compound microarray binding of lysate hLAP1 – cell lysate, small-molecule microarray, COS7 lysate, 635/667 nm fluorescence, primary screen (AID 1116); conditions: 635 nm fluorescence, higher = more signal
# Torsin-1A-interacting protein 1 (Homo sapiens), sequence (Q5JTV8 whole entry, looked up): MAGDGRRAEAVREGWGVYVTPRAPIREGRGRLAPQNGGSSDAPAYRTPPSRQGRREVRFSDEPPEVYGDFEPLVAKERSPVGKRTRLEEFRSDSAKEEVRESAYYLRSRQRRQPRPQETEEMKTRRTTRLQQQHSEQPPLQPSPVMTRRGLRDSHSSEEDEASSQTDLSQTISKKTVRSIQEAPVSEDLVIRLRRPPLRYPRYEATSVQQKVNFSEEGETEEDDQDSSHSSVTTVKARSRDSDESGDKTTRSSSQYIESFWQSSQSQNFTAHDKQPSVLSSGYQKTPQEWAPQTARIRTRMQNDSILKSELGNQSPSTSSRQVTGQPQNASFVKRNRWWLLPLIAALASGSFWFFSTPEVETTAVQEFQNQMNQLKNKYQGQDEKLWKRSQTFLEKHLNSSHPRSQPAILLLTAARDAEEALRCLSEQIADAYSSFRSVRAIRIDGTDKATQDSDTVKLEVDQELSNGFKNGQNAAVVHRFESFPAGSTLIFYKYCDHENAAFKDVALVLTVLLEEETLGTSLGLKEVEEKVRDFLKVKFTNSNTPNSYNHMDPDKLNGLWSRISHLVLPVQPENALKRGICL
# [20] = biological target: Alpha-bungarotoxin (Bungarus multicinctus) (UniProt P60615); assay: compounds binding labelled alpha-BTX control protein – biochemical, small-molecule microarray, Alexa647 label, 635/667 nm fluorescence, artefact control for SMM control protein annotation, profiling panel (AID 1117); conditions: alpha-BTX-A647 binding fluorescence, higher = more signal
# Alpha-bungarotoxin (Bungarus multicinctus), sequence (P60615 whole entry, looked up): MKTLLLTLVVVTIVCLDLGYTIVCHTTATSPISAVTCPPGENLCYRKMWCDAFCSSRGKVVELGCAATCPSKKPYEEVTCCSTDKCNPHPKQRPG
SMILES,composite z-score [1],composite z-score [2],composite z-score [3],z-score [4],composite z-score [5],composite z-score [6],composite z-score [7],composite z-score [8],composite z-score [9],composite z-score [10],composite z-score [11],z-score [12],composite z-score [13],composite z-score [14],composite z-score [15],composite z-score [16],composite z-score [17],composite z-score [18],composite z-score [19],composite z-score [20]
CC(C)NC(=O)[C@@]1(C)c2ccccc2C(=O)N(Cc2cc(C(F)(F)F)cc(C(F)(F)F)c2)[C@H]1c1ccc(CO)cc1,1.2,0.0251,1.17,0.207 (inactive),-0.609,-0.589,-0.584,-1.13,-0.788,-0.0259,1.02,-0.319,-0.826,0.226,0.764,-0.101,-0.0398,1.07,0.454,-0.361
C=CCOC(=O)[C@@H]1[C@H]2C(=O)O[C@H](c3ccccc3)[C@H](c3ccccc3)N2[C@H](c2ccc(OCCOC(=O)[C@H]3C[C@H]4C(=O)N5CCC[C@H]5C(=O)N4[C@H]3c3ccc(O)cc3)cc2)[C@@]12C(=O)Nc1ccc(I)cc12,1.62,0.158,0.0375,-1.27 (inactive),1.17,1.34,0.785,1.14,0.986,0.379,0.453,-1.5,0.928,1.02,-0.181,-0.203,0.285,-0.326,0.65,1.61
COC(=O)[C@@]1(Cc2ccc(F)cc2)[C@H]2c3cc(C(=O)N4CCCC4)n(Cc4ccc(S(C)(=O)=O)cc4)c3C[C@H]2CN1C(=O)c1ccccc1,1.2,1.14,0.949,-0.501 (inactive),0.598,0.108,0.771,0.473,0.328,1.38,1.38,-1.88,0.533,1.36,1.05,0.25,0.232,1.89,0.186,0.453
C[N+](C)(C)CCCCCCNC(=O)[C@@H]1C[C@@H]2C(=O)N[C@@H](Cc3ccccc3)C(=O)N2[C@@H]1c1cccc(OCCO)c1,1.63,-0.147,0.376,-0.189 (inactive),0.72,0.216,-0.0586,1.32,1.02,0.615,0.44,0.137,0.542,-0.637,-0.792,-0.107,-0.0813,-0.364,1.22,1.24
CCCC[C@@H]1C[C@H]1[C@@H](NC(=O)c1ccccc1)c1ccc(C(=O)OC)cc1,0.798,0.393,1.18,-2.47 (inactive),-0.358,-0.534,-1.38,-0.668,-1.57,1.19,-0.541,-1.15,-1.9,0.155,0.685,-0.0236,-0.0849,-1.02,-0.679,-0.0885
C=CCC(OC(C)=O)[C@@H]1[C@@H](N(Cc2ccc(-c3ccccc3)cc2)C(=O)Cc2ccc(OC)cc2)c2cc(OCCCO)ccc2N1C(=O)Cc1ccc2ccccc2c1 (stereo not given in full),-0.324,-0.0834,0.308,0.247 (inactive),-0.437,-0.299,-0.163,-0.0274,-0.0237,1.06,-0.285,-1.14,-0.305,-0.247,0.831,-0.0297,-0.0769,-0.366,-0.172,0.87
CCCCN1CC=CC23O[C@@H]4C=CCCOC(=O)C4[C@H]2C(=O)N(CCCCCCO)[C@@H]3C1=O (stereo not given in full),1.45,-0.466,-0.112,0.705 (inactive),-1.22,-0.163,-0.677,-0.187,-1.21,-0.39,0.748,-0.485,-1.11,-0.235,-0.0631,-0.274,-0.117,-0.413,0.999,-0.324
COc1cc(NN2C(C(O)c3ccco3)C=CC3C(=O)N(c4ccccc4)C(=O)C32)cc(OC)c1OC (stereo not given),1.69,0.157,0.485,0.523 (inactive),-0.0151,-0.0659,-0.395,0.373,-0.21,0.914,-0.271,-0.937,-0.198,-0.3,-0.657,-0.213,-0.29,0.133,1.05,0.425
CCOC(=O)C1=CC[C@@H](c2ccccc2)N(S(=O)(=O)c2ccc(C)cc2)[C@H]1c1ccccc1C,1.42,0.311,0.431,-0.876 (inactive),0.607,0.683,0.375,1.05,0.349,0.97,1.18,-1.6,0.104,0.232,0.296,-0.0512,0.294,-0.0496,0.336,-0.0244
[N-]=[N+]=NCc1ccccc1[C@@H]1OC(c2ccc(OCCCO)cc2)=N[C@]1(Cc1ccccc1)C(N)=O,1.01,0.758,0.864,-1.16 (inactive),1.42,1.3,-0.592,0.881,-0.117,0.857,1.45,-1.3,-0.33,2.2,1.02,-0.0286,0.365,1.14,-0.402,2.14

# Reference: PubChem BioAssay
